Compound activity: PubChem, Broad Institute
Rows were chosen to be rich in hits. Some 6.8% of all compounds tested hit in one or more screens of this group.
Pf Dd2 inh: P. falciparum Dd2 growth inhibition. SYBR Green, 72 h; hits give low values. activity change, % at 10 µM. 94,000 tested, 2.3% active; in the data active = activity change below about -80%; inconclusive = no clear call, values can overlap the other calls
C diff HTS: blocks growth of Clostridium difficile; AID 1259249; Clostridium difficile clinical isolate growth, OD600, 24 h; hits give low values; 86,000 tested, 0.25% active; growth activity, negative = inhibition, % at 16 µg/mL (by protocol);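 active = mean growth activity at or below -80% and every replicate also at or below -80%; inconclusive = mean at or below -80% but some replicate above -80%; inactive = mean growth activity above -80%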
T cruzi growth-1: inhibitors of T. cruzi proliferation | inhibition, % at 8.34 µM | T. cruzi beta-gal in NIH3T3, GalScreen luminescence, 90 h | 77,000 tested, 5.9% active;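 active = mean inhibition above about 93%, with at least 55% of replicates each passing it, limit read from the data, passing the limit was not always enough; inconclusive = only one of those two conditions holds; inactive = neither condition holds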
T cruzi growth-2: inhibitors of T. cruzi proliferation; inhibition, % at 8.35 µM; 5,600 tested, 72% active; T. cruzi beta-gal in NIH3T3, GalScreen luminescence, 90 h; shares compounds with T cruzi growth-1;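 active = mean replicate inhibition above about 95% and at least 55% of replicates individually reaching it, limit read from the data; inconclusive = only one of the two criteria is met; inactive = neither criterion is met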
T cruzi growth-3: inhibitors of T. cruzi proliferation. shares compounds with T cruzi growth-1. T. cruzi beta-gal in NIH3T3, GalScreen luminescence, 90 h. inhibition, % at 2.09 µM. 5,600 tested, 21% active;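 active = mean inhibition above about 95%, with at least 55% of replicates also reaching it, limit read from the data; inconclusive = meets just one of the two conditions; inactive = meets neither condition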
3T3 cytotox: NIH/3T3 (mouse) viability loss | 5,600 tested, 14% active | shares compounds with T cruzi growth-1 | NIH/3T3 viability, CellTiter-Glo ATP luminescence, 90 h | cytotoxicity (signal decrease), % at 8.35 µM;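 active = mean signal decrease across replicates above about 35% based on untreated-well scatter, with enough replicates individually passing, limit read from the data; inconclusive = no rule stated though some were filed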
NIH3T3 tox 2: kills mouse NIH/3T3 fibroblasts | shares compounds with T cruzi growth-1 | NIH/3T3 viability, CellTiter-Glo ATP luminescence, 90 h | inhibition, % at 24.9 µM | 5,600 tested, 56% active;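 active = mean loss of cell viability signal at or above a set limit, and enough replicates individually reaching it; inconclusive = meets only the mean limit or only the replicate share; inactive = meets neither condition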
Large screens that a line does not name were inactive (follow-up assays come after a bar, where shown).

CCCNC(=O)[C@H]1[C@H](CO)[C@H]2Cn3c(ccc(C4=CCCC4)c3=O)[C@H]2N1C(=O)c1cnccn1	T cruzi growth-1 99.2 | T cruzi growth-2 inactive | T cruzi growth-3 inactive | 3T3 cytotox inactive | NIH3T3 tox 2 inactive
C[C@@H]1CCCCO[C@@H](CN(C)Cc2ccccc2)[C@@H](C)CN([C@@H](C)CO)C(=O)c2cc(NS(=O)(=O)c3cccs3)ccc2O1	none (no result: C diff HTS, T cruzi growth-1)
CCS(=O)(=O)N1[C@H](CO)[C@H](c2ccc(C#CC(C)C)cc2)[C@@H]1C#N	none
COCC#Cc1ccc(CC[C@H]2O[C@H]3CC[C@H](CO)O[C@H]3C[C@H]2n2cc(C3CC3)nn2)cc1	none (no result: T cruzi growth-1)
COCCN(C[C@@H]1N[C@@H](CO)[C@H]1c1ccc(-c2cccc(F)c2)cc1)C(C)=O	T cruzi growth-1 inconclusive | T cruzi growth-2 inactive | T cruzi growth-3 inactive | 3T3 cytotox inactive | NIH3T3 tox 2 inactive
CCC(=O)N(C)C[C@H]1Oc2cc(C#Cc3ccncc3)ccc2S(=O)(=O)N([C@H](C)CO)C[C@H]1C	T cruzi growth-1 107 | T cruzi growth-2 inactive | T cruzi growth-3 inactive | 3T3 cytotox inactive | NIH3T3 tox 2 38
COc1ccc(S(=O)(=O)Nc2ccc3c(c2)C(=O)N([C@@H](C)CO)C[C@@H](C)[C@@H](CN(C)C(=O)Nc2ccccc2)O3)cc1	none
COc1ccc(S(=O)(=O)N2CCCCN3[C@H](C2)[C@H](c2ccc(C4=CCCCC4)cc2)[C@@H]3CO)cc1	T cruzi growth-1 117 | T cruzi growth-2 inconclusive | T cruzi growth-3 inactive | 3T3 cytotox inactive | NIH3T3 tox 2 27
CN1C(=O)c2cc(NC(=O)c3cccc(Cl)c3)ccc2OC[C@@H]2O[C@H](CC(=O)NC3CCCCC3)CC[C@@H]21	T cruzi growth-1 99.6 | T cruzi growth-2 98.7 | T cruzi growth-3 inactive | 3T3 cytotox inactive | NIH3T3 tox 2 60.3
CC(C)NC(=O)Nc1ccc2c(c1)C(=O)N([C@H](C)CO)C[C@H](C)[C@@H](CN(C)C(=O)Nc1ccc3c(c1)OCO3)OCCCC[C@@H](C)O2	none
C[C@H](CO)N1C[C@H](C)[C@H](CN(C)Cc2ccc(Oc3ccccc3)cc2)Oc2ccc(N(C)C)cc2C1=O	T cruzi growth-1 98 | T cruzi growth-2 inconclusive | T cruzi growth-3 inactive | 3T3 cytotox inactive | NIH3T3 tox 2 101
C[C@H]1CN([C@@H](C)CO)C(=O)Cc2cc(NS(=O)(=O)c3ccccc3)ccc2O[C@@H]1CN(C)C(=O)Nc1ccccc1	none
C[C@H](CO)N1C[C@H](C)[C@H](CN(C)CC2CCCCC2)OCCCC[C@H](C)Oc2ccc(NC(=O)Nc3cccc4ccccc34)cc2C1=O	none
Cc1noc(C)c1S(=O)(=O)N(C)C[C@@H]1OCCCC[C@@H](C)Oc2ccc(NC(=O)Nc3ccc(C(F)(F)F)cc3)cc2C(=O)N([C@@H](C)CO)C[C@@H]1C	none
N#Cc1cccc(-c2ccc3c(c2)[C@H]2[C@H](CCN2C(=O)c2ccncc2)[C@H](CO)N3)c1	Pf Dd2 inh -80.2, T cruzi growth-1 117.9 | T cruzi growth-2 inactive | T cruzi growth-3 inactive | 3T3 cytotox inactive | NIH3T3 tox 2 inactive
COCC(=O)Nc1ccc2c(c1)[C@@H]1C[C@@H](CC(=O)NCc3cccnc3)O[C@@H](CO)[C@@H]1O2	none (no result: C diff HTS)
COc1ccccc1CN1CC[C@@H]2[C@H]1c1cc(C#Cc3ccccc3)ccc1N[C@@H]2CO	none
O=C(Nc1ccccc1F)N1CCCCN2[C@@H](CO)[C@H](c3ccc(C#Cc4cccnc4)cc3)[C@@H]2C1	T cruzi growth-1 122 | T cruzi growth-2 106 | T cruzi growth-3 inactive | 3T3 cytotox inactive | NIH3T3 tox 2 38
CO[C@H]1CN(C)C(=O)c2cc(NC(=O)Nc3cccc(F)c3)ccc2OC[C@H](C)N(C)C[C@@H]1C	none
CN(C)C(=O)c1cccc(-c2ccc3c(c2)[C@H]2[C@H](CCN2C(=O)c2ccccc2F)[C@@H](CO)N3)c1	T cruzi growth-1 101.0 | T cruzi growth-2 103.7 | T cruzi growth-3 inactive | 3T3 cytotox inactive | NIH3T3 tox 2 inactive
O=C(Cc1ccncc1)N1CC[C@@H]2[C@H]1c1cc(-c3cccc(F)c3)ccc1N[C@@H]2CO	T cruzi growth-1 117.8 | T cruzi growth-2 107.5 | T cruzi growth-3 inactive | 3T3 cytotox inactive | NIH3T3 tox 2 inactive
C[C@H]1CN([C@@H](C)CO)C(=O)c2cccc(NC(=O)Nc3ccc4c(c3)OCO4)c2O[C@H]1CN(C)Cc1ccc(C(=O)Nc2ccccc2N)cc1	none (no result: C diff HTS)
